# Reference: PubChem BioAssay (NCATS)
# Records with an inconclusive call do not appear. The source made the active and inactive calls. Unless noted, calls come from the whole dose curve; as a rule, active = well fitted curve in the direction sought with a large enough effect; inconclusive = small, poorly fitted or top-dose-only effect, or another doubt; inactive = no such curve, though single readings can be large; an effect the other way counts as inactive or inconclusive.
# Assays:
# [1] = qHTS Assay for Identification of Small Molecule Antagonists for NFkB Signaling Pathway. (AID 624479; calls by dose curve;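 note: pathway stimulated with TNF alpha; potency is the fitted concentration of half-maximal effect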); details: NFkB pathway reporter cell assay, antagonist mode; series mostly up to 38.3 µM
# [2] = Cell Proliferation Assay against the TMD8 Cell Line (AID 651645); details: TMD8 DLBCL cell line proliferation/viability; at 46.1 µM (top of the series) unless noted;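 note: cells exposed to compound for 48 h before reading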
# Outline: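 TMD8 cells, 500/well in RPMI with 5% FBS, dosed immediately and grown 48 h at 37 C, 5% CO2. CellTiter-Glo luminescence normalised to DMSO 100% and 9.2 uM bortezomib (final) 0%.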
# [3] = Cell Proliferation Assay against the HBL1 Cell Line (AID 651646); details: HBL1 DLBCL cells; at 46.1 µM (top of the series) unless noted;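 note: cells exposed to compound for 48 h before reading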
# Outline: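 After a 48 h incubation of 500 HBL1 cells/well in phenol red-free RPMI plus 5% FBS, relative luciferase units from CellTiter-Glo gave percent activity against DMSO and 9.2 uM bortezomib (final) controls.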
# [4] = target: Luciferin 4-monooxygenase (Photinus pyralis) (UniProt P08659); test: Biochemical firefly luciferase enzyme assay for NPC (AID 624030);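 note: purified P. pyralis luciferase at 10 nM with luciferin and ATP substrate; 0% = DMSO and -100% = full luciferase inhibition by PTC124 control; nearly all actives have a fitted effect of over 70% in size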; details: purified P. pyralis luciferase, luminescence, 5 min; series mostly up to 58.6 µM
# Outline: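 Counter-screen for direct inhibition of the luciferase enzyme by approved-drug library compounds, run at 10 nM enzyme in 50 mM Tris acetate (final). Luminescence was read within 5 min of enzyme-buffer addition and normalized to PTC124 versus DMSO (0%).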
# [5] = S16 Schwann cell viability assay (CellTiter-Glo assay) (AID 624031); details: S16 rat Schwann cells viability, 24 h; series mostly up to 57.5 µM;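 note: cellular ATP luminescence as a viability measure; plate controls were DMSO-treated cells for no effect and cell-free wells for full effect; nearly all actives have a fitted effect of over 70% in size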
# Outline: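 Untransfected S16 rat Schwann cells; compound 24 h, 37 °C/5% CO2; CellTiter-Glo ATP luminescence. % activity vs no-cell wells and DMSO controls (0%); concentration-effect curves classed by r2, response magnitude, activity.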
# [6] = S16 Schwann cell PMP22 intronic element firefly luciferase assay (AID 624032); details: S16 rat Schwann cells, PMP22 element FLuc, 24 h; series mostly up to 57.5 µM;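 note: plate controls were DMSO for no effect and PTC124 positive control mean for full effect; nearly all actives have a fitted effect of over 30% in size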
# Outline: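 Rat S16 Schwann cells stably carrying a PMP22 intronic element-driven Fluc reporter were seeded overnight, then exposed to compounds for 24 h at 37 °C. Luminescence was normalized to PTC124 (positive control) and DMSO (0% activity).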
# [7] = target: Glutaminase kidney isoform, mitochondrial (Homo sapiens) (UniProt O94925); test: qHTS for Inhibitors of Glutaminase (GLS): LOPAC Validation (AID 624146); details: glutaminase enzyme activity inhibition; series mostly up to 46.1 µM;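 note: glutamate product detected by oxidase and peroxidase coupled Amplex red fluorescence gain; % is set by controls: 0 for no effect and ±100 for the full control effect; nearly all actives have a fitted effect of over 60% in size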
# Outline: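 hKGA in 45 mM KH2PO4 (pH 8.2), 0.02% Tween-20 with compound, then 1mM L-Glutamine (stock as added) plus glutamate oxidase/HRP/Amplex red coupling mix. Fluorescence read initially and after 30 min at RT; signal change reflects glutamate formation.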
# [8] = qHTS of Trypanosoma Brucei Inhibitors: LOPAC Validation (AID 624147); details: purified enzyme assay, luminescence, 45 min; series mostly up to 57.5 µM; note: 0% is about no effect
# Outline: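 Luminescence from Kinase-Glo Plus, added after a 45-minute room-temperature reaction, served as the end-point read-out. The enzyme and substrate were preincubated with compound before ADP (130 uM final) initiated turnover. Concentration-effect curves came from normalized qHTS data.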
# [9] = target: Glucagon-like peptide 1 receptor (Homo sapiens) (UniProt P43220); test: qHTS of GLP-1 Receptor Agonists: LOPAC Validation (AID 624148); details: GLP-1R agonist cell assay; series mostly up to 46.1 µM;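 note: 0% is about no effect; higher luminescence signal means agonism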
# Outline: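 HEK293 cells stably co-expressing a cAMP-responsive luciferase reporter and a hypersensitive GLP-1R were plated 12 h at 37 °C and exposed to compounds for 4-6 hr at 37 °C, 5% CO2. Luminescence was read 12 min after adding detection reagent.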
# [10] = HTS Assay for Allosteric Antagonists of the Human D2 Dopamine Receptor: Hit Validation in HTRF (AID 624455); details: Cells stably expressing D1 dopamine receptor, inhibition mode; series mostly up to 46.1 µM;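 note: stable D1 dopamine receptor cell line scored for blocking the D1 response; % is set by controls: 0 for no effect and ±100 for the full control effect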
# Outline: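 Validation of hits used D1 receptor stably expressed in cells with HTRF detection of response inhibition; origin screen measured calcium flux following EC80 dopamine in a force-coupled, inducible Hek293 Trex D2 cell line.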
# [11] = Cytotoxicity counterscreen for NFkB agonists and antagonists (AID 624476); details: NFkB reporter cell line viability counterscreen; series mostly up to 46.1 µM;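 note: potency is the fitted concentration of half-maximal effect; cells exposed to compound for 48 hours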
# [12] = Cell Proliferation Assay against the TMD8 Cell Line (Caspase readout at 16 hrs) (AID 651712); details: TMD8 lymphoma cells, caspase activation luminescence; series mostly up to 46.1 µM; note: potency is the fitted concentration of half-maximal effect
# Outline: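 16 h, 37 °C, TMD8 (500 cells/well), RPMI/5% FBS no phenol red; Caspase-Glo 3/7, 15 min RT, luminescence; %act: DMSO 0, bortezomib 9.2 uM final 100.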
# [13] = Cell Proliferation Assay against the TMD8 Cell Line (Caspase readout at 8 hrs) (AID 651713); details: TMD8 lymphoma cells, caspase activation luminescence; series mostly up to 46.1 µM; note: potency is the fitted concentration of half-maximal effect
# Outline: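 Luminescent caspase 3/7 assay; TMD8 cells, 8 h treatment at 37C, 5% CO2. Normalisation: DMSO 0%, 9.2 uM bortezomib 100%.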
# Chain of Glutaminase kidney isoform, mitochondrial (Homo sapiens) (O94925 whole entry, looked up, canonical isoform): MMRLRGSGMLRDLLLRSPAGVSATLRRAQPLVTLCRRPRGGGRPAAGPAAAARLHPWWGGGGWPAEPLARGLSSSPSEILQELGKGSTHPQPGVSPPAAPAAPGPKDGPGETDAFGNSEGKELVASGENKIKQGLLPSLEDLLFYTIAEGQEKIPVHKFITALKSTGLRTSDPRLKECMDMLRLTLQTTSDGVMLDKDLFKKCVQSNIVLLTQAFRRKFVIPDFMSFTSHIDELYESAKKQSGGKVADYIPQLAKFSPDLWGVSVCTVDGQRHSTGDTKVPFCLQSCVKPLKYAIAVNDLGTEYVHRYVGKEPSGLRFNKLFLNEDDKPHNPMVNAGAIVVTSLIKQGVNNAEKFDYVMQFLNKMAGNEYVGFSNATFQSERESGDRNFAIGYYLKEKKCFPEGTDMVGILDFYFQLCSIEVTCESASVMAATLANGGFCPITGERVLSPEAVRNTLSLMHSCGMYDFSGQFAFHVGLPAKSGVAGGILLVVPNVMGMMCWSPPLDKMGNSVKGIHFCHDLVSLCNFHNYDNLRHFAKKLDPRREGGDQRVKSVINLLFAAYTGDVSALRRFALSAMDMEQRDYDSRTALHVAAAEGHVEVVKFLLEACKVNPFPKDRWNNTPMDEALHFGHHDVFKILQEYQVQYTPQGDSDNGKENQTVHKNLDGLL
# Chain of Luciferin 4-monooxygenase (Photinus pyralis) (P08659 whole entry, looked up): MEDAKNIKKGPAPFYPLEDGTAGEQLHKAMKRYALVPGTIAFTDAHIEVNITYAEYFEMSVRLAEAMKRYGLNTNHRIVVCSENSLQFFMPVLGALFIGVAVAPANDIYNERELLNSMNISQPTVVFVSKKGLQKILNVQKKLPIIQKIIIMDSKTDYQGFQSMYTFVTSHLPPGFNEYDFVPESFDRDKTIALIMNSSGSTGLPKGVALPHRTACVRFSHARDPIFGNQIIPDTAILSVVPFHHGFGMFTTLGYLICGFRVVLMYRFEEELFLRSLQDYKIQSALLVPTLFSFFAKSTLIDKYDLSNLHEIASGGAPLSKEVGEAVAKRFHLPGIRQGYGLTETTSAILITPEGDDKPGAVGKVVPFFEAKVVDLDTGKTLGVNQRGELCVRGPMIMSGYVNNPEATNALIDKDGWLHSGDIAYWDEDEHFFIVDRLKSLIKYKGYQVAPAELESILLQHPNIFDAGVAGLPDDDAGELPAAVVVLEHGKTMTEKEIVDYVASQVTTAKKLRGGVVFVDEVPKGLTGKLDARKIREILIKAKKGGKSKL
# Chain of Glucagon-like peptide 1 receptor (Homo sapiens) (P43220 whole entry, looked up): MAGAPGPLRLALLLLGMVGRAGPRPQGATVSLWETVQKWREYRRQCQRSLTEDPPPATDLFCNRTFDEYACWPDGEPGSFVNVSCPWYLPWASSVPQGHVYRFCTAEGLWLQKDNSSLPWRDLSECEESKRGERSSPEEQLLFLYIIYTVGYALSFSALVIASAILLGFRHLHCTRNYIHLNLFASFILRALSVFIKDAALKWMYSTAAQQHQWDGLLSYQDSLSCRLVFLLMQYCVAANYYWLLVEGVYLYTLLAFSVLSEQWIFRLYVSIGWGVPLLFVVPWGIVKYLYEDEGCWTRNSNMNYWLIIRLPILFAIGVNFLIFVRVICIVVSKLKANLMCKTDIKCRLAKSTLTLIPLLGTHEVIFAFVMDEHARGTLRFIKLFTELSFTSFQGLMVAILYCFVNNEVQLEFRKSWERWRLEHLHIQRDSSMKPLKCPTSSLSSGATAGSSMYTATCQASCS
structure (smiles),measurement,setting,value
O=C(Nc1cc(C(F)(F)F)cc(C(F)(F)F)c1)c1cc(Cl)ccc1O,Potency,[1],14.9 µM (active)
Cc1nc2cnc3ccc(C#Cc4cccnc4)cc3c2n1-c1ccc(C(C)(C)C#N)cc1,Potency,[1],18.8 µM (active)
Nc1nc(-c2nn(Cc3ccccc3F)c3ncccc23)nc(N)c1N1CCOCC1,viability (% of control),[2],91.5%
same,"viability, percent of control",[3],114%
CC[C@H](CO)Nc1nc(NCc2ccccc2)c2ncn(C(C)C)c2n1,Potency,[1],11.9 µM (active)
C=CCN1CC[C@]23CCCCC2[C@H]1Cc1ccc(O)cc13 (stereo partly specified),Potency,[4],inactive
same,Potency,[5],inactive
same,Potency,[6],inactive
same,Potency,[7],inactive
same,outcome,[8],inactive
same,outcome,[9],inactive
same,Potency,[10],inactive
CC(C)(C)c1[nH]cnc1C=c1[nH]c(=O)c(=Cc2ccccc2)[nH]c1=O,Potency,[11],18.7 µM (active)
same,Potency,[1],16.8 µM (active)
same,Potency,[12],23.5 nM (active)
same,Potency,[13],59 nM (active)
